Screening data deposited in PubChem by National Center for Advancing Translational Sciences (NCATS).
BAZ2B inh: qHTS Assay for Inhibitors of BAZ2B. Bromodomain adjacent to zinc finger domain protein 2B (Homo sapiens), Q9UIF8. AlphaScreen BAZ2B-H3K14Ac peptide displacement. Potency, µM (doses to about 114 µM), for inactives: top-dose activity change, negative = inhibition, hits mostly inhibitors. hit rate 4.4% among 360,000. AID 504333, 2011; note: % is set by controls: 0 for no effect and ±100 for the full control effect; nearly all actives have a fitted effect of over 60% in size
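BAZ2B (50 nM) with biotin-H3(5-23)K14Ac peptide (50 nM) in PBS pH 7.4, 0.01% Tween-20, preformed 30 min, then compound 30 min at room temperature; top concentration 110uM. AlphaScreen streptavidin donor/nickel chelate acceptor beads (10 ug/mL final), 20 min dark, signal read.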
Sfp inh: qHTS Assay for Inhibitors of Bacillus subtilis Sfp phosphopantetheinyl transferase (PPTase). hit rate 3.5% among 310,000. Biochemical Sfp PPTase activity, qHTS. 4'-phosphopantetheinyl transferase ffp (Bacillus subtilis), Q9F4F7. Potency, µM, for the others: largest response in the series, negative = inhibition, actives largely listed as inhibitors. AID 1490, 2009;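 note: the enzyme is Sfp with the accession as filed and its product quenches rhodamine fluorescence; 0% = enzyme reaction without inhibitor and -100% = no enzyme wells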
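Fluorescence-quenching assay with 15 nM Sfp, 5 uM rhodamine-CoA and 12.5 uM BHQ-2-labelled ybbR peptide in pH 7.6 Hepes/MgCl2 buffer. Enzyme was pre-incubated with compound for 15 min at room temperature. Rate was taken from the 30-min fluorescence change (525/598 nm).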
G9a block: qHTS Assay for Inhibitors of Histone Lysine Methyltransferase G9a; Histone-lysine N-methyltransferase EHMT2 (Homo sapiens), Q96KQ7; G9a H3K9 monomethylation, AlphaScreen, 2 h; Potency, µM (doses to about 102 µM), inactives show at the highest dose activity, negative = inhibition, actives largely listed as inhibitors; hit rate 8.8% among 350,000; note: % is set by controls: 0 for no effect and ±100 for the full control effect; nearly all actives have a fitted effect of over 75% in size
Target sequence (Q96KQ7 913-1193 limits assumed): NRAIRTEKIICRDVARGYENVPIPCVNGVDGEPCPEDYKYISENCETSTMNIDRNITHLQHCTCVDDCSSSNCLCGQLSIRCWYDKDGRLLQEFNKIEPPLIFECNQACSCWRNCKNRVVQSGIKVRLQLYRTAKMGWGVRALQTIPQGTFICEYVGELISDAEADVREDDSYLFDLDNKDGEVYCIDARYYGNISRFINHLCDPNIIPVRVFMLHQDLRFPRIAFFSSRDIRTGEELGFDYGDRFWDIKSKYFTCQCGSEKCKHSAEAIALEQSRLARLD
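Chemiluminescent proximity detection of H3K9 monomethylation, read after 10 min bead incubation in the dark. Reaction: 20 nM G9a, 500 nM biotin-H3K9 peptide, 20 uM SAM cofactor, 2 h, room temperature, following 15 min enzyme-compound preincubation.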
JMJD2A Tudor: qHTS Assay for Inhibitors of JMJD2A-Tudor Domain; AlphaScreen JMJD2A-Tudor / H3K4me3 peptide binding; hit rate 4.4% among 390,000; AID 504339, 2011; Lysine-specific demethylase 4A (Homo sapiens), O75164; Potency, µM (doses to about 114 µM), inactives show at the top dose activity change, negative = inhibition, actives largely listed as inhibitors; note: % is set by controls: 0 for no effect and ±100 for the full control effect; nearly all actives have a fitted effect of over 50% in size
PLK1 PBD block: qHTS for Inhibitors of PLK1-PDB (polo-like kinase 1 - polo-box domain): Primary Screen | Potency, µM, without a hit: max response, negative = inhibition, usual class: inhibitors | Plk1 PBD binding of FITC phosphopeptide, fluorescence polarization | hit rate 2.8% among 360,000 | Serine/threonine-protein kinase PLK1 (Homo sapiens), P53350; note: series mostly up to about 57 µM; % is set by controls: 0 for no effect and ±100 for the full control effect; nearly all actives have a fitted effect of over 65% in size
HP1b chromo inh: HTS for Inhibitors of HP1-beta Chromodomain Interactions with Methylated Histone Tails. Chromobox protein homolog 1 (Homo sapiens), P83916. AlphaScreen HP1-beta / biotin-H3K9me3 peptide binding. Potency, µM (doses to about 114 µM), without a hit: top-dose activity change, negative = inhibition, usual class: inhibitors. hit rate 0.56% among 390,000. AID 540317, 2011; note: nearly all actives have a fitted effect of over 70% in size
Target sequence (P83916 whole entry, looked up): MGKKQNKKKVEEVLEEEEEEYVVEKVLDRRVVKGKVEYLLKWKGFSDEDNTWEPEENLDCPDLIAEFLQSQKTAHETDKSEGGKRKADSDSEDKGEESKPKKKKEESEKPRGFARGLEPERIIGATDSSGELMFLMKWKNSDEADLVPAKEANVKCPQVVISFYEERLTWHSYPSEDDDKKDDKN
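Compound inhibition of the preformed complex between 50 nM HP1-beta and 50 nM biotinylated H3K9me3 peptide was read by AlphaScreen. Buffer was PBS pH 7.4 with 0.01% Tween-20. Incubations ran 30 min at room temperature, with 10 ug/mL donor/acceptor beads.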
* marks the source's active call; other numbers are inactive results; ? = inconclusive; / = no result given; [ ] = dose if it differs, or a comment. In the library only some 12% were active in any assay of this set; here they are far more common. Calls come from the whole dose curve; as a rule, active = well fitted curve in the direction sought with a large enough effect; inconclusive = small, poorly fitted or top-dose-only effect, or another doubt; inactive = no such curve, though single readings can be large; an effect the other way counts as inactive or inconclusive. Potency is the fitted concentration of half-maximal effect.

SMILES	BAZ2B inh	Sfp inh	G9a block	JMJD2A Tudor	PLK1 PBD block	HP1b chromo inh
COc1ccc(C2/C=C\[C@H](O[Si](C)(C)C(C)(C)C)[C@H](C(C)C)CC(=O)N2Cc2ccccc2)cc1 (stereo not given in full)	/	4%	-44%[59 µM]	/	/	/
CCOC(=O)/C(=C\c1ccccc1)C(=O)CCN1CCOCC1	/	/	/	-22%	6.7µM*	-21%
C/C1=C\[C@@H](O)C(C(C)C)C(OC(=O)c2ccc(O)cc2)C/C(C)=C/CC1 (stereo not given in full)	/	8%	/	/	/	/
Cc1n[nH]c(=O)nc1NCCc1ccccc1	-5%	0%	89µM*	21%	-18%	16%
O=C(c1ccc(Cl)cc1)c1c[nH]c(C(=O)NNc2ccccc2)c1	-31%	25%	20µM*	-12%	-19%	34%
Nn1c(-c2cccc(Br)c2)n[nH]c1=S	?	?	2.2µM*	35µM*	-17%	-10%
O=C(Cn1nnc(-c2ccc(F)cc2)n1)OCC(=O)c1ccccc1	-13%	79µM*	?	-9%	-7%	38%
O=C1[C@H]2[C@H](C=CC[C@H]2C(=O)N2CCOCC2)CCN1Cc1ccccc1	/	/	/	-15%	-16%	29%
COC(=O)c1c(NC(=O)Cc2ccccc2)sc2c1CCN(C(C)C)C2	10%	15%	-6%	-20%	1%	16%
CC(=O)N(CCN(C)C)c1nc2cc3c(cc2s1)OCCO3	-8%	11%	/	-9%	-3%	35%
CCN(CC)CCCN(C(=O)c1ccccc1C)c1nc(-c2ccc(OC)cc2)cs1	50µM*	?	-36%[0.501 µM]	45µM*	-1%	-10%
CCCCS(=O)(=O)c1oc(-c2cccs2)nc1S(=O)(=O)c1ccc(F)cc1	-2%	/	?	-13%	/	42%
CSc1ncccc1C(=O)OCC(=O)c1ccc(C)s1	/	/	/	-14%	-12%	6%[57 µM]
COc1ccc(-c2c3c(=O)n(C)c(=O)n(C)c3cn2Cc2ccccn2)cc1	50µM*	?	?	-36%	-23%	40%
COc1ccc(-c2c3c(=O)n(C)c(=O)n(C)c3cn2-c2cc(OC)ccc2OC)cc1	?	-11%	45µM*	?	-20%	-24%
O=C(CN1C(=O)c2cccc3cccc(c23)C1=O)NCCN1CCOCC1	-4%	-3%	-10%	-22%	-4%	26%
CCOC(=O)CNC(=O)C(=O)c1c(O)[nH]c2ccccc12	-4%	3%	-6%[12.7 µM]	50µM*	-6%	6%
Cc1ccc(C)c(S(=O)(=O)c2cn(Cc3ccccc3)c3cc(F)c(F)cc3c2=O)c1	1%	/	23%[59 µM]	0%	/	?
Cc1ccc(NC(=O)c2cccc(-n3cnnn3)c2)cc1Cl	9%	/	-4%[2.33 µM]	-3%	-12%	37%
O=C(Nc1ccccc1)c1ccc(CSc2ncccn2)cc1	45µM*	-3%	42%[0.501 µM]	-5%	1%	15%
CN1CCN(C(c2ccc(C(F)(F)F)cc2)c2ccc3cccnc3c2O)CC1 (stereo not given)	40µM*	-2%	7.9µM*	56µM*	3.8µM*	?
O=C(NCCCn1ccnc1)/C(=C\c1ccccc1Cl)NC(=O)c1ccccc1	?	2%	/	-11%	-9%	31%
C/C(=N/NC(=O)CSc1nc2ccccc2s1)c1ccncc1	-2%	6%	/	?	-19%	25%
O=c1[nH]c2ccc(S(=O)(=O)Nc3ccccc3O)cc2[nH]1	-32%	-6%	2.2µM*	-8%	-5%	19%
Cc1nn(Cc2ccc(F)cc2)c(C)c1NC(=O)CCCn1nc([N+](=O)[O-])cc1C	1%	23%	6%	-16%	-6%	35%
SMILES	BAZ2B inh	Sfp inh	G9a block	JMJD2A Tudor	PLK1 PBD block	HP1b chromo inh
COCc1cc(C)n(CC(=O)Nc2ccc(NC(C)=O)cc2)c(=O)c1C#N	-6%	/	-25%[59 µM]	-4%	/	15%
O=C(Nc1nc2cc3c(cc2s1)OCCO3)C1=COCCO1	-16%	-1%	22%	?	24µM*	-4%
CC[C@@]1(c2cccc(C)c2)C(=O)N(C(=O)OC)N1C(=O)OC	?	-24%	45µM*	-26%	9.5µM*	42%
Nc1nnnn1/N=C/c1ccc(F)cc1	-5%	-1%	32%	-13%	-2%	44%
CNC(=O)c1cc2c(cn1)[nH]c1ccccc12	/	28%	29%[12.7 µM]	-17%	0%	53%
COc1ccc(CCNC(=O)Cn2c(=O)cc(C(F)(F)F)c3c(C)nn(C)c32)cc1OC	-9%	/	25%[59 µM]	-13%	/	3%
O=C(Nc1ccc(S(=O)(=O)N2CCCc3ccccc32)cc1)C1CCCO1 (stereo not given)	4%	2%	45µM*	-25%	-9%	7%
O=[N+]([O-])c1cccc(-c2c[n+]3c(n2-c2ccccc2)SCC3)c1	/	5%	0%	7%	-4%	28%
CCCC(=O)Nc1nc(C)c(C(C)=O)s1	-16%	1%	19%	4%	0%	36%
CCCOC(=O)c1c(NC(=O)CCC(=O)O)sc2c1CCCCC2	-27%	?	50µM*	-4%	-14%	3%
CCOc1ccc(NC(=O)c2c(NC(=O)c3ccccc3F)sc3c2CCC3)cc1	3%	/	0%[59 µM]	-11%	/	36%
CNC(=S)NNC(=O)CCn1nc(C)c(Br)c1C	-3%	-1%	1%[59 µM]	-17%	-10%	22%
O=C(Cc1c(F)cccc1Cl)Nc1cccc(S(=O)(=O)NC2=NCCCCC2)c1	-1%	/	-18%[0.501 µM]	-17%	-1%	19%
CCCC(=O)Nc1cc(-c2nnc3c4ccccc4c(C)nn23)ccc1C	0%	/	-25%[59 µM]	-14%	/	27%
C#CCOCCOCCOCCNc1nc(N2CCN(C(=O)[C@H]([C@@H](C)CC)n3cc([C@@H](N)Cc4ccc(O)cc4)nn3)CC2)nc(N2CCN(C(=O)[C@H]([C@@H](C)CC)n3cc([C@@H](N)CC(C)C)nn3)CC2)n1	?	-29%	-19%[59 µM]	45µM*	-10%	22%
CCOC(=O)c1ccc(NC(=O)Cc2noc3ccc(C)cc23)cc1	-1%	/	13µM*	-6%	/	51%
C=Cc1ccc(Cn2c(C)c(C(=O)NCc3cccc(C)c3)sc2=O)cc1	/	/	/	/	-8%	/
CCCC(C)C(=O)OCC(=O)Nc1ccc(Br)cc1 (stereo not given)	4%	16%	32µM*	/	/	/
